LmPK inh: blocks Leishmania mexicana pyruvate kinase activity | Q27686 | purified LmPK, Kinase-Glo ATP luminescence, 1 h | Potency, µM (series often up to 57.5 µM), inactives show top-dose activity change, negative = inhibition, most hits filed as inhibitors | actives 0.37% (n = 290,000); active = well fitted curve in the direction sought with a large enough effect; inconclusive = small, poorly fitted or top-dose-only effect, or another doubt; inactive = no such curve, though single readings can be large; an effect the other way counts as inactive or inconclusive; note: potency is the fitted concentration of half-maximal effect; % is set by controls: 0 for no effect and ±100 for the full control effect
Target sequence (Q27686 whole entry, looked up): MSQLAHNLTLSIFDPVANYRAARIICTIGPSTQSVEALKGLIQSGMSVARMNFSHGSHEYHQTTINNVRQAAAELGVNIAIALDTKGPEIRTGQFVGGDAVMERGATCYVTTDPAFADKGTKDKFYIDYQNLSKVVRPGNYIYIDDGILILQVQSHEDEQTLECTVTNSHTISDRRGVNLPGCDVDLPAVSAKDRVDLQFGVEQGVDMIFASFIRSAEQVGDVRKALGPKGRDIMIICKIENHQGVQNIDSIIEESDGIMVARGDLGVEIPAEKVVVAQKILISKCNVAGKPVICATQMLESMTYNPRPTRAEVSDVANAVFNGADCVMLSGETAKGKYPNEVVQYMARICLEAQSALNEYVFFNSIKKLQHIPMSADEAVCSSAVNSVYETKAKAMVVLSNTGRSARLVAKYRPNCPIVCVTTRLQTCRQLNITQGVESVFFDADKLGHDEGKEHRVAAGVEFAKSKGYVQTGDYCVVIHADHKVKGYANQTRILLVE
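Purified LmPK (0.1 nM) converted ADP (0.1 mM) to ATP with PEP (0.5 mM) in imidazole buffer pH 7.2 with KCl and MgCl2, 1 h at room temperature. ATP was read by Kinase-Glo luminescence; data normalized to uninhibited and no-enzyme controls.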
Shiga inhibitor: Shiga toxin inhibition | Vero cells, Shiga toxin protein synthesis inhibition reporter | inhibition, % at 38.7 µM | actives 9.2% (n = 290,000) | AID 2315; in the data active = inhibition mostly above about 28%, no sharp cut-off; inactive = mostly below about 43%; note: 0% is about no effect
NS1 inh: blocks influenza NS1 protein function; actives 0.4% (n = 270,000); Potency, µM (doses to about 46.1 µM), for inactives: at the highest dose activity, positive = more growth; note: potency is the fitted concentration of half-maximal effect; actives are rising curves; nearly all actives have a fitted effect of over 50% in size
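Read-out: OD600 growth recovery of NS1-expressing budding yeast. Cells grown overnight at 30C in -URA glucose medium, washed, resuspended and diluted 1:100 in 2% galactose assay medium, pH 6.0. Same strain lacking NS1 served as positive control.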
SARS PLP yeast: SARS-CoV PLP inhibition in yeast | actives 0.19% (n = 330,000) | AID 485353 | S. cerevisiae expressing SARS-CoV PLpro, growth rescue | Potency, µM (top dose mostly 32.9 µM), without a hit: top-dose activity, positive = growth rescue, hits mostly activators; note: potency is the fitted concentration of half-maximal effect; 0% is about no effect; nearly all actives have a fitted effect of over 55% in size
Cycloheximide cs: counter-screen hit for Shiga toxin inhibitors, cycloheximide | actives 12% (n = 300,000) | cell reporter, cycloheximide protein synthesis inhibition counterscreen | max response, % | AID 2314; in the data active = max response mostly above about 13%, no sharp cut-off; inactive = mostly below about 14%; note: read at 38.3 µM for the half of the compounds with a filed dose; 0% is about no effect
Tb PYK inh: T. brucei pyruvate kinase inhibition. Q57TT1. TbPYK enzyme, Kinase-Glo Plus ATP luminescence, 45 min. Potency, µM (series often up to 76.8 µM), without a hit: at the highest dose activity, negative = inhibition, actives largely listed as inhibitors. actives 0.12% (n = 410,000). AID 624173; active = well fitted curve in the direction sought with a large enough effect; inconclusive = small, poorly fitted or top-dose-only effect, or another doubt; inactive = no such curve, though single readings can be large; an effect the other way counts as inactive or inconclusive; note: potency is the fitted concentration of half-maximal effect; % is set by controls: 0 for no effect and ±100 for the full control effect; nearly all actives have a fitted effect of over 50% in size
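Activity of T. brucei pyruvate kinase was followed by Kinase-Glo Plus luminescence after the enzyme reacted 45 min at room temperature with 130 uM ADP (final) and substrate. Test compounds were added before ADP at multiple concentrations.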
* marks the source's active call; other numbers are inactive results; i = inactive; ? = inconclusive; . = not tested or not shown. This excerpt belongs to a sample that is enriched for hits. Unless noted, calls come from the whole dose curve.

SMILES	LmPK inh	Shiga inhibitor	NS1 inh	SARS PLP yeast	Cycloheximide cs	Tb PYK inh
O=C(c1ccco1)N1CCCN(Cc2nc(-c3ccc4c(c3)OCO4)no2)CC1	3.2%	17.3	-1.8%	-0.9%	6.7	-11.4%
COc1ccc(Cc2c(-c3ccc(F)cc3)nc3c(C)cc(Br)cn23)c(C)c1	.	.	.	.	.	0.3%
CC(=O)c1ccc(N2CCN(C(=O)Cn3ncc4c3-c3ccccc3OC4)CC2)cc1	.	.	.	.	.	-4.2%
O=C(COC(=O)c1sc2ccccc2c1Cl)NC1CCCCC1	-4.3%	13.3	-18.3%	-16.3%	20.0*	1.1%
CCOc1ccc(N(CC(=O)Nc2ccccc2C(=O)N2CCOCC2)S(=O)(=O)c2ccc(F)cc2)cc1	0.7%	-14.5	-2.5%	5.6%	-5.6	0.9%
CSCc1ccc(C(=O)Nc2ccc(C(N)=O)cc2)cc1	?	50.4*	-1.1%	-1.1%	28.4*	-2.9%
Cn1c(O)c(/C=N/N2CCOCC2)c(=O)n(-c2ccccc2)c1=S	-2.9%	-10.5	1.2%	1.3%	-0.4	-0.8%
CCc1ccc(OCC(=O)N2c3ccccc3CCc3ccccc32)cc1	5.1%	-6.1	1.9%	-55.0%	-3.2	-7.8%
COc1ccc(OC)c2nc(-c3ccc4c(c3)OCO4)ccc12	0.0%	104.8*	-36.5%	-2.3%	61.7*	-3.0%
O=S(=O)(Oc1ccc(Cl)cc1)c1ccccc1	.	21.2*	.	.	21.2*	.
O=C1C2C(C(=O)N1/N=C/c1cccc([N+](=O)[O-])c1)C1C=CC2C12CC2 (stereo not drawn)	-0.9%	74.6*	-22.0%	-6.8%	51.8*	-7.4%
Cc1ccc(-c2nnc(SCC#CCOC(=O)c3ccco3)o2)cc1	-2.0%	47.0	-73.4%	2.9%	27.1*	-1.7%
S=c1[nH]nc(Cc2cccs2)n1-c1ccccc1	?	-11.9	11.5%	-2.2%	1.2	8.91µM*
O=C(NC1CCCC1)c1cc(-c2ccc(Cl)c(Cl)c2)on1	4.8%	45.4*	-0.3%	0.7%	26.7*	-0.1%
CC(NS(=O)(=O)c1ccc(OCC(=O)NCc2cccnc2)cc1)c1ccccc1 (stereo not drawn)	0.3%	-19.2	4.8%	3.3%	-2.9	3.9%
COc1ccc(N2CCN(c3cc(C)c4ccccc4n3)CC2)cc1	11.3%	2.4	.	-7.0%	7.1	-0.6%
FC(F)(F)c1nc(SCc2ccc(Cl)cc2Cl)n[nH]1	4.7%	28.4	-77.5%	-7.2%	20.3*	1.0%
COc1cc(NC(=O)c2sc(C)nc2C)c(OC)cc1NC(=O)c1ccccc1	2.2%	-3.2	7.3%	1.2%	8.3	-3.3%
Cc1cccc(OCC(=O)NC(=S)N2CCCc3ccccc32)c1	-1.2%	i	14.9%	-1.7%	35.0*	-29.4%
Cc1ccc(F)cc1NC(=O)CCc1c(C)nn(-c2ccc(N3CCCC3)nn2)c1C	.	.	.	.	.	19.6%
Cc1ccc(-n2c(Cc3cccc4ccccc34)n[nH]c2=S)c(C)c1	-12.0%	-5.6	6.3%	0.2%	-2.8	?
Cc1occc1C(=O)NNC(=S)Nc1ccccc1C(F)(F)F	-10.9%	56.4*	4.9%	6.0%	26.5*	-9.5%
Brc1ccc(Sc2cnc3ccccc3n2)cc1	-2.2%	75.7*	6.0%	.	33.3*	4.6%
Cc1ccc(C(=O)Nc2ccc(N3CCN(C)CC3)cc2)cc1	1.0%	56.3*	2.7%	5.2%	34.3*	-7.2%
Cc1cccc(-c2nc(C#N)c(NCC3CCCO3)o2)c1 (stereo not drawn)	1.8%	88.7*	-8.2%	0.0%	43.8*	-0.3%
SMILES	LmPK inh	Shiga inhibitor	NS1 inh	SARS PLP yeast	Cycloheximide cs	Tb PYK inh
CCc1c(C(=O)NCCc2ccc(OC)c(OC)c2)[nH]c(C)c1C(C)=O	-8.2%	-8.8	-0.9%	-5.3%	-1.1	0.0%
O=C(Nc1cccc(NC(=O)c2ccco2)c1)c1ccc2c(c1)OCO2	-11.9%	22.0	-34.0%	2.0%	10.1	-5.7%
CC1CCCCC1NC(=O)c1ccco1 (stereo not drawn)	.	.	.	2.2%	.	-4.6%
O=C(NCCNC(=O)Nc1ccc(Cl)cc1)Nc1ccc(Cl)cc1	.	.	.	.	.	-19.5%
O=C(Cn1ccc([N+](=O)[O-])n1)N1CCCc2ccccc21	3.1%	127.0*	17.4%	-1.3%	54.0*	-0.9%
CC(C)(C)c1ccc(OC(=O)c2ccc3nsnc3c2)cc1	1.6%	17.4	0.1%	18.9%	-5.0	0.5%

Source: PubChem
